Compound activity (PubChem)
Marburg entry inh: qHTS for inhibitors of binding or entry into cells for Marburg Virus; Marburg virus pseudotyped entry inhibition, cell reporter; Potency, µM (top dose mostly 37.8 µM), for the others: at the highest dose activity change, negative = inhibition, hits mostly inhibitors; hit rate 1.8% among 300,000; AID 540276, 2011; calls by dose curve; tested in HEK293 cells
AmpC no deterg: qHTS Inhibitors of AmpC Beta-Lactamase (assay without detergent); P00811; AmpC nitrocefin hydrolysis, absorbance 480 nm, 0.0001% Triton; Potency, µM (titrated, usually from 57.1 µM), for inactives: at the top dose activity change, negative = inhibition, most hits filed as inhibitors; hit rate 0.52% among 330,000; AID 485341, 2010;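 further: plate controls were no compound for no effect and no enzyme for full effect; nearly all actives have a fitted effect of over 20% in size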
Target sequence (P00811 whole entry, looked up): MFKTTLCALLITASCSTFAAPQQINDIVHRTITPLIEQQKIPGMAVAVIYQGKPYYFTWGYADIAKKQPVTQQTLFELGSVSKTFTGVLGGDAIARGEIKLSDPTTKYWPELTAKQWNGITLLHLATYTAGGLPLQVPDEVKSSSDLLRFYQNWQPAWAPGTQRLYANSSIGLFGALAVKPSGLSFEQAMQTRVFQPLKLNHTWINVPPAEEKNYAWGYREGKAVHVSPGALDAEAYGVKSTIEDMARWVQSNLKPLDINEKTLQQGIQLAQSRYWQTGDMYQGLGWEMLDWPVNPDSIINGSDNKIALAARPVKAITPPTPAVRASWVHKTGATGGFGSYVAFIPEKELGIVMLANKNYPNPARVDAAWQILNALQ
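20 mM phosphate pH 7.0 + 0.01% (detergent screen) or 0.0001% Triton X-100; 5.3 nM AmpC reagent; cpd preinc 15 min RT; nitrocefin (800 uM stock) to start; A480 q20 s × 4 min; Activity was normalised to no-enzyme and no-compound control wells.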
Lassa entry inh: qHTS for Inhibitors of binding or entry into cells for Lassa Virus. AID 540256, 2011. Lassa virus pseudotype entry inhibition, cell reporter. Potency, µM (top dose mostly 37.9 µM), without a hit: at the top dose activity change, negative = inhibition, most hits filed as inhibitors. hit rate 1.2% among 300,000; calls by dose curve; tested in HEK293 cells; further: nearly all actives have a fitted effect of over 50% in size
AmpC inh detg: qHTS Inhibitors of AmpC Beta-Lactamase (assay with detergent); Potency, µM (titrated, usually from 114 µM), inactives show at the top dose activity change, negative = inhibition, actives largely listed as inhibitors; P00811; hit rate 0.041% among 370,000; AID 485294, 2010; AmpC hydrolysis of nitrocefin, absorbance 480 nm, 0.01% Triton;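 further: 0% = no-compound wells and -100% = no-enzyme wells; nearly all actives have a fitted effect of over 25% in size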
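20 mM phosphate pH 7.0 + 0.01% (detergent screen) or 0.0001% Triton X-100; 5.3 nM AmpC reagent; cpd preinc 15 min RT; nitrocefin (800 uM stock) to start; A480 q20 s × 4 min; Activity was normalised to no-enzyme and no-compound control wells.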
AMA1 RON2 block: qHTS for Inhibitors of AMA1-RON; Towards Development of Antimalarial Drug Lead: Primary Screen; AlphaScreen AMA1-biotinylated RON2 peptide binding; hit rate 0.2% among 360,000; Plasmodium falciparum AMA1 (3D7) - RON2 peptide interaction; AID 720542, 2013; Potency, µM (top dose mostly 58.2 µM), for the others: at the top dose activity change, negative = inhibition, most hits filed as inhibitors;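 further: 0% = vehicle wells and -100% = peptide control; nearly all actives have a fitted effect of over 45% in size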
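AMA1 (3D7) with his tag at 25 nM final met compounds first, then biotinylated RON2 peptide at 25 nM; detection used donor plus acceptor beads, 10 µg/mL apiece, read by AlphaScreen after 30 min at room temperature.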
An asterisk follows results filed as active; ? = inconclusive; · = not tested or not shown; [ ] = remark or other dose. The list is not random: actives were taken first. Their share in the collection is about 2.3%. Unless noted, the call rests on the fitted dose curve; in most records, active means well fitted curve in the direction sought with a large enough effect; inconclusive means small, poorly fitted or top-dose-only effect, or another doubt; inactive means no such curve, though single readings can be large; an effect the other way counts as inactive or inconclusive. Unless noted, on the % scale 0 is the no-effect control and ±100 the full control effect; potency means the concentration at half of the fitted maximal effect.

SMILES	Marburg entry inh	AmpC no deterg	Lassa entry inh	AmpC inh detg	AMA1 RON2 block
Cc1cccc(NC(=O)CSCC(=O)N(CCC(C)C)c2c(N)n(Cc3ccccc3)c(=O)[nH]c2=O)c1	?	27.6%	10µM*	-15.1%	5.2%
C[C@H]1CC[C@H]2C(=O)N(Cc3ccc(Cl)cc3)C[C@H](O)CN2[C@H]1c1ccc(Br)cc1	-2.2%[14.2 µM]	·	·	·	·
O=C(CNC(=S)N(Cc1ccccc1F)C1CCCCC1)NCC1CCCO1 (stereo not given)	?	183.7%	4.47µM*	0.0%	-4.4%
COC(=O)c1cccc(NC(=O)/C=C/c2ccc([N+](=O)[O-])cc2)c1	?	-24.7%	-0.2%	-12.3%	17.5%
CC(C)(C)c1ccc(S(=O)(=O)N2CCN(CCC#N)CC2)cc1	·	183.9%	·	?	23.5%
COc1cccc(OC)c1C(=O)Nc1sc2c(c1C(N)=O)CCN(Cc1ccccc1)C2	·	70.2%	·	-10.6%	-16.8%
CC1CCc2nc(NC(=O)c3ccco3)sc2C1 (stereo not given)	1.26µM*	-9.9%	0.282µM*	?	9.3%
Cc1ccc2[nH]c(=O)c(CN(Cc3ccc4c(c3)OCO4)Cc3nnnn3C3CCCC3)cc2c1	?	·	3.55µM*	?	-29.0%
C[C@@H](C(=O)NCc1ccc(S(C)(=O)=O)cc1)[C@H]1C[C@]1(C)[C@H](NC(=O)OCc1ccccc1)c1ccccc1	-39.9%	153.8%	?	?	-4.2%
C[n+]1c2ccccc2nc2ccc(NCCO)cc21	?	-7.1%	?	3.2%	20µM*
Cc1nn(CC(=O)NCCCN2CCCC2=O)c(C)c1[N+](=O)[O-]	11.2µM*	-17.4%	?	·	-21.4%
Nc1ccc(O)cc1C(=O)OCC(=O)C12CC3CC(CC(C3)C1)C2	27.6%	12.6µM*	11.4%	6.7%	-22.1%
O=C(c1ccc(Cl)c(S(=O)(=O)Nc2ccc(F)cc2)c1)N1CCN(c2ccccn2)CC1	14.6µM*	-37.9%	?	?	-7.4%
COCC(C)n1c(SCc2cc(=O)n3cc(C)ccc3n2)nc2ccccc2c1=O (stereo not given)	5.01µM*	128.1%	6.31µM*	-15.6%	1.2%
CNC(=S)N/N=C/c1cccc(OCc2ccccc2F)c1	?	-35.7%	3.98µM*	-5.2%	44.0%
CC(C)(C)NC(=O)NC(=O)COC(=O)c1cccc(NS(=O)(=O)c2ccc(F)c(F)c2)c1	?	-10.6%	10µM*	-3.6%	1.3%[2.32 µM]
O=C(c1cccc(COc2cccc3ccccc23)c1)N1CCCC1	?	67.4%	8.2µM*	-8.1%	-8.0%
Cc1cccc(N=C2Sc3nc4c(C)c(C)ccc4cc3CN2CCN2CCOCC2)c1	16.4µM*	108.2%	23.1µM*	-10.5%	-17.0%
CCN1C(=O)[C@@H]2[C@H]3[C@H](O)[C@H](O)CC(=NO[C@@H](C)c4cc(-c5c(C)cc(C)cc5C)no4)[C@@H]3CC[C@H]2C1=O	-12.7%[14.2 µM]	·	·	·	·
O=[N+]([O-])c1ccccc1/C=N/N1CCN(c2ccc(Cl)cc2)CC1	-19.0%	-0.5%	-0.2%	?	?
COc1cccc(/C=N/Nc2nc(Nc3ccccc3)nc(-n3nc(C)cc3C)n2)c1O	?	-10.2%	15.8µM*	0.9%	-0.4%
O=C(Nc1ccc2nc(SCC(=O)N3CCCC3)sc2c1)c1cccc(F)c1	-5.2%[46.1 µM]	·	-1.9%[46.1 µM]	18.5%	·
COc1cc(OC)cc(C(=O)Nc2nc(-c3ccccc3)c(-c3ccccc3)o2)c1	20.6µM*	?	?	-5.1%	29.9%
FC(F)(F)c1ccc(Cl)c(Nc2nnc(-c3ccncc3)s2)c1	·	·	·	·	0.0%
CCc1ccc(-c2nc(CSCC(=O)NC3CC3)c(C)o2)cc1	5.01µM*	52.4%	?	?	-17.4%
SMILES	Marburg entry inh	AmpC no deterg	Lassa entry inh	AmpC inh detg	AMA1 RON2 block
CCNC(=O)CC1C(=O)N(c2ccc(F)cc2)C(=S)N1CCc1ccncc1 (stereo not given)	?	13.5%	-2.9%[46.1 µM]	1.8%	31.6µM*
Cc1cc2c(c(=O)n1Cc1ccccc1)[C@H]1O[C@](CCCCN3C(=O)c4ccccc4C3=O)(Cc3cc(C#N)ccc31)O2	7.7%[14.2 µM]	·	·	·	·
CC(C)CCNC(=O)Nc1ccc2c(c1)N(Cc1ccccc1)C(=O)c1ccccc1S2	?	·	?	-3.9%	·
Cc1cccc(OCc2cc(=O)n3c(-c4ccccc4)csc3n2)c1C	?	·	-2.0%[46.1 µM]	0.3%	·
Cc1ccc(S(=O)(=O)N(Cc2nc(-c3cccc(C)c3)no2)C2CCCCC2)cc1	13.7%[46.1 µM]	·	25.4%[46.1 µM]	-8.5%	·
Cn1c(=O)c2c(nc(NCc3ccccc3)n2Cc2ccc(Cl)c(Cl)c2)n(C)c1=O	?	·	?	11.4%	·
CCCn1c(C)nc2c(c1=O)c1nc3ccccc3nc1n2CCC1=CCCCC1	23.1µM*	-6.1%	?	-6.6%	0.8%
CC(O)CNC(=O)C(=O)Nc1c2c(nn1-c1ccc(Cl)cc1)CSC2 (stereo not given)	·	·	0.4%[46.1 µM]	-0.1%	·
CCOC(=O)C1CCCN(C2=C(NS(=O)(=O)c3ccc(Br)cc3)C(=O)c3ccccc3C2=O)C1 (stereo not given)	·	-34.6%	·	4.6%	12.6µM*
CCc1ccc(-n2nc(C)c3c(C)cc(=O)n(CC(=O)NCc4ccc(C)cc4)c32)cc1	·	·	2.9%[46.1 µM]	22.3%	·
CN(c1ccccc1)S(=O)(=O)c1cccc(C(=O)Nc2ccc3c(c2)CCC3)c1	15.8%	-29.4%	16.4µM*	-5.7%	-15.2%
O=C(COC(=O)c1ccccc1Cl)NC(=O)NCc1ccccc1	-0.7%	-8.6%	8.2µM*	1.2%	-9.6%
COc1ccc(C(C(=O)NC2CCCCC2)N(C(=O)CCl)c2cccc(Cl)c2)cc1 (stereo not given)	?	21.1%	3.55µM*	-2.5%	-8.9%
CCn1cc(C(=O)NCc2ccc(C)cc2)c(=O)c2cc(S(=O)(=O)N3CCCCCC3)ccc21	·	·	6.31µM*	0.2%	·
CC(C)N1CC2=C(OC(N)=C(C#N)C2c2cccnc2)/C(=C/c2cccnc2)C1 (stereo not given)	1.7%	25.9%	9.8%	-9.9%	-3.1%
C=C(C)C1CC=C(C)/C(=N\NC(=S)Nc2ccc(C)cc2)C1 (stereo not given)	?	-52.9%	12.6µM*	0.6%	-7.9%
CCC(C)NC(=O)c1ccc(Cn2c(=O)c3cccn3c3cccnc32)cc1 (stereo not given)	·	·	-9.4%[46.1 µM]	-3.4%	·
Nc1c(C(=O)NCc2ccco2)c2nc3ccccc3nc2n1CCN1CCCCC1	8.2µM*	180.8%	-2.3%	4.1%	49.2%
COc1ccc(Nc2nc(Nc3ccc(OC)cc3OC)nc(N3CCN(C)CC3)n2)c(OC)c1	?	28.8%	?	?	?
C=CCc1cccc(/C=N/NC(=O)CCCNc2ccc(C)cc2)c1O	?	-29.4%	?	5.4%	-12.6%
CCNC(=O)COC(=O)c1cc(-c2ccco2)nc2ccccc12	·	-22.3%	·	-0.1%	-28.9%
CCC(Oc1ccccc1)C(=O)NC1C(=O)N2C1SC(C)(C)C2C(=O)O (stereo not given)	15.8%[46.1 µM]	28.2µM*	-0.9%[46.1 µM]	31.6µM*	22.6%
NC(=NCc1ccc(Cl)c(Cl)c1)NC(=O)c1nc(Cl)c(N)nc1N	2.51µM*	·	·	·	·
C=CCN1C(=O)S/C(=C/c2ccc(Sc3nc4ccccc4[nH]3)o2)C1=O	?	-32.5%	20µM*	-8.8%	-3.3%
O=C1/C(=C\c2ccc(O)c(O)c2)SC(=S)N1Cc1ccccc1	?	11.2µM*	?	-4.9%	?
CCC(=O)N(CCC(c1ccccc1)c1ccc2c(c1)OCO2)Cc1ccc(OC(C)C)cc1 (stereo not given)	-10.3%[46.1 µM]	·	?	-3.2%	·
